Assay results published in PubChem BioAssay (NCI).
This is part of a sample that, as a whole, favours compounds with a hit. Of some 83,000 tested, about 20% had one in any assay.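 Treatment: one concentration, 48 hours, 96-well format. Scoring: percent growth, with anything below 10 considered active.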 Active and inactive are the calls of the source.

How the values were obtained:
Assay in all cases: NCI-60 one-dose screen, 48 h (100 = growth as untreated, 0 = no growth, -100 = all killed)
Details in all cases: 10 µM unless noted
T-47D breast = test system: T-47D breast
BT-549 breast = test system: BT-549 breast
MDA-MB-435 melanoma = test system: MDA-MB-435 melanoma
SW-620 colon = test system: SW-620 colon
MCF7 breast = test system: MCF7 breast
HCT-116 colon = test system: HCT-116 colon
HCC-2998 colon = test system: HCC-2998 colon
KM12 colon = test system: KM12 colon

Measured: growth

CN(C)c1ccc(/C=C2\C=C(c3ccccc3)N(CCc3ccccc3)C2=O)cc1
inactive: T-47D breast 82.3% | BT-549 breast 71.3% | MDA-MB-435 melanoma 95.3% | SW-620 colon 61.4% | MCF7 breast 60% | HCT-116 colon 42.2% | HCC-2998 colon 75.5% | KM12 colon 89.8%

CNC(=O)NCC1OC(n2cnc3c(NC(=O)Nc4ccccc4)ncnc32)C2OC(C)(C)OC12 (stereo unspecified)
inactive: T-47D breast 74.7% | BT-549 breast 71.7% | MDA-MB-435 melanoma 101% | SW-620 colon 91.1% | MCF7 breast 85.4% | HCT-116 colon 81.1% | HCC-2998 colon 95.5% | KM12 colon 89.9%

CCOC(=O)c1c(C)nc2c(c1N)/C(=C/c1cc(OC)c(OC)c(OC)c1)C(=O)N2c1ccc(OC)cc1
inactive: T-47D breast 73.2% | BT-549 breast 46.7% | MDA-MB-435 melanoma 49.5% | SW-620 colon 30.9% | MCF7 breast 14.6% | HCC-2998 colon 95.9% | KM12 colon 43.7%
active: HCT-116 colon -0.0724%

CC1=CC(=O)C(C(C)C)=CC1=Nc1cc(Br)c(O)c(Br)c1
active: MDA-MB-435 melanoma -11.7% | HCT-116 colon 1.14% | HCC-2998 colon -43.5% | KM12 colon -1.83%
inactive: T-47D breast 75.5% | BT-549 breast 26.4% | SW-620 colon 27.3% | MCF7 breast 23.2%

COc1ccc(/C=C(\C#N)n2nnc3ccccc32)cc1
inactive: T-47D breast 50.1% | BT-549 breast 21.6% | SW-620 colon 12.8%
active: MDA-MB-435 melanoma -40.1% | MCF7 breast 9.96% | HCT-116 colon 4.97% | HCC-2998 colon -2.35% | KM12 colon 1.79%

COc1cc(C(=O)/C=C/c2c(-c3ccc(F)cc3)nc3ncccn23)cc(OC)c1OC
inactive: T-47D breast 59.8% | BT-549 breast 32.5% | MDA-MB-435 melanoma 11.9% | SW-620 colon 32.2% | MCF7 breast 10% | HCT-116 colon 17.7% | HCC-2998 colon 44.1% | KM12 colon 22.3%

N#C/C(=C\c1ccc(Br)cc1)n1nnc2cc(Cl)c(Cl)cc21
active: MDA-MB-435 melanoma -18.2% | MCF7 breast 6.51%
inactive: T-47D breast 18% | BT-549 breast 22.5% | SW-620 colon 19.2% | HCT-116 colon 22.2% | HCC-2998 colon 35.3% | KM12 colon 29.7%

COc1ccc(/C=C2\C=C(c3ccccc3)N(CCc3ccccc3)C2=O)cc1OC
inactive: BT-549 breast 80.1% | MDA-MB-435 melanoma 36% | SW-620 colon 56% | MCF7 breast 34.4% | HCT-116 colon 32.8% | HCC-2998 colon 73.3% | KM12 colon 64%
active: T-47D breast 8%

C=CCO[C@H]1CO[C@H]2[C@@H]1OC[C@@H]2Oc1ccc(Nc2ccnc(Nc3ccc(O[C@H]4CO[C@H]5[C@@H]4OC[C@@H]5OCC=C)c(Cl)c3)n2)cc1Cl
active: T-47D breast -39.7% | MDA-MB-435 melanoma -88.4% | SW-620 colon -58.9% | MCF7 breast -71.1% | HCT-116 colon -29.7% | HCC-2998 colon -93.3% | KM12 colon -72.1%
inactive: BT-549 breast 32.7%

N#Cc1c(N)nc2c(nnn2-c2cccc(Br)c2)c1N
inactive: T-47D breast 67.1% | BT-549 breast 97.1% | MDA-MB-435 melanoma 108% | SW-620 colon 96.9% | MCF7 breast 71.4% | HCT-116 colon 91.3% | HCC-2998 colon 106% | KM12 colon 97%

CN1C[C@@H](c2ccc(Cl)cc2)[C@]2(NC(=S)N(c3ccc(F)c(Cl)c3)C2=O)[C@@]12C(=O)NC1C=CC(Cl)=C[C@H]12 (stereo partly specified)
inactive: T-47D breast 21% | BT-549 breast 21.6% | MDA-MB-435 melanoma 56.8% | SW-620 colon 62.2% | MCF7 breast 18% | HCC-2998 colon 77.8% | KM12 colon 55%
active: HCT-116 colon -49%

Cc1cc(=O)[nH]c(N/N=C/c2cc(Br)ccc2O)n1
active: MCF7 breast 1.32% | HCT-116 colon 5.04%
inactive: T-47D breast 25% | BT-549 breast 17.2% | MDA-MB-435 melanoma 47.3% | SW-620 colon 40.3% | HCC-2998 colon 32.5% | KM12 colon 34.6%

CC12CC(C#N)CCC1O2 (stereo unspecified)
inactive: T-47D breast 116% | BT-549 breast 111% | MDA-MB-435 melanoma 121% | SW-620 colon 97.3% | MCF7 breast 97.9% | HCT-116 colon 108% | HCC-2998 colon 114% | KM12 colon 113%

O=C1N(c2ccccc2)C(=S)N[C@]12[C@H](c1ccccc1)C1CCCN1[C@]21C(=O)NC2C=CC(Cl)=C[C@H]21 (stereo partly specified)
inactive: T-47D breast 79.6% | BT-549 breast 90.2% | MDA-MB-435 melanoma 112% | SW-620 colon 101% | MCF7 breast 99.1% | HCT-116 colon 78.1% | HCC-2998 colon 103% | KM12 colon 100%

O=C1CSC(c2ccc(O)cc2)N1c1nnc(Cn2cnnc2)o1 (stereo unspecified)
active: MDA-MB-435 melanoma -1.5%
inactive: T-47D breast 92.3% | BT-549 breast 55.8% | SW-620 colon 67.4% | MCF7 breast 84% | HCT-116 colon 93% | HCC-2998 colon 112% | KM12 colon 49.9%

c1ccc([P+](CCCc2n(Cc3ccc4ccccc4c3)c3ccccc3[n+]2Cc2ccc3ccccc3c2)(c2ccccc2)c2ccccc2)cc1
inactive: T-47D breast 56.9% | BT-549 breast 68.1% | MDA-MB-435 melanoma 25.2% | SW-620 colon 35.2% | MCF7 breast 73.9% | HCT-116 colon 24.2% | HCC-2998 colon 53.9% | KM12 colon 32.2%

CC(C)OCCCNCC(=O)Nc1ccc(S(=O)(=O)c2ccc(NC(=O)CNCCCOC(C)C)cc2)cc1
inactive: T-47D breast 103% | BT-549 breast 102% | MDA-MB-435 melanoma 101% | SW-620 colon 87.6% | MCF7 breast 85.8% | HCT-116 colon 81.3% | HCC-2998 colon 73.8% | KM12 colon 99.8%

Cc1nn(-c2ccccc2)c2c1C(c1ccc([N+](=O)[O-])cc1)C(C#N)=C(N)O2 (stereo unspecified)
inactive: T-47D breast 98.4% | BT-549 breast 123% | MDA-MB-435 melanoma 121% | SW-620 colon 119% | MCF7 breast 96.7% | HCT-116 colon 95.8% | HCC-2998 colon 105% | KM12 colon 109%

O=[N+]([O-])c1ccc(-c2cc3c(Nc4ccc(Sc5nc6ccccc6s5)c(Cl)c4)ncnc3s2)cc1
inactive: T-47D breast 37.1% | BT-549 breast 87.6% | MDA-MB-435 melanoma 30.8% | SW-620 colon 49.5% | MCF7 breast 16.2% | HCT-116 colon 11.9% | HCC-2998 colon 49.7% | KM12 colon 35.1%

CN1CCN(CCCOc2ccc3nc(Nc4cc(Cl)cc(Cl)c4)ccc3c2)CC1
active: T-47D breast -68.6% | BT-549 breast -43.2% | MDA-MB-435 melanoma -87.1% | SW-620 colon -82.1% | MCF7 breast -89.2% | HCT-116 colon -78.2% | HCC-2998 colon -89.2% | KM12 colon -88.7%

COc1ccc(C2CC(c3ccccc3)=NN2c2nc(C)c(C(C)=O)s2)cc1 (stereo unspecified)
inactive: T-47D breast 99.7% | BT-549 breast 110% | MDA-MB-435 melanoma 103% | SW-620 colon 96.1% | MCF7 breast 94.7% | HCT-116 colon 97.3% | HCC-2998 colon 107% | KM12 colon 102%

COc1ccc(-c2c(N)n[nH]c2-c2ccccc2O)cc1OC
inactive: T-47D breast 70% | MDA-MB-435 melanoma 93.4% | SW-620 colon 110% | MCF7 breast 96.5% | HCT-116 colon 94.9% | HCC-2998 colon 107% | KM12 colon 107%
active: BT-549 breast -4.52%

Cc1ccc(C)c2c1C(=O)OC2=O
inactive: T-47D breast 96.1% | BT-549 breast 104% | MDA-MB-435 melanoma 114% | SW-620 colon 107% | MCF7 breast 93.5% | HCT-116 colon 96.4% | HCC-2998 colon 118% | KM12 colon 109%

Cl.[Pt].[c-]1ccccc1-c1ccccn1.c1ccc(P(c2ccccc2)C([PH+](c2ccccc2)c2ccccc2)[PH+](c2ccccc2)c2ccccc2)cc1
active: MDA-MB-435 melanoma 4.42% | MCF7 breast 3.15% | HCT-116 colon 7.37% | KM12 colon 5.04%
inactive: T-47D breast 27.8% | BT-549 breast 27% | SW-620 colon 13.6% | HCC-2998 colon 24.9%

COc1ccc(-c2nc3ncccn3c2/C=C/C(=O)c2cc(OC)c(OC)c(OC)c2)cc1
active: SW-620 colon -1.58% | MCF7 breast 3.17% | HCT-116 colon -84.8% | HCC-2998 colon -58.4% | KM12 colon -56.9%
inactive: T-47D breast 17.8% | BT-549 breast 15.6% | MDA-MB-435 melanoma 15.2%

COc1ccccc1C(=O)NC(=S)Nc1ccc(-c2nc3ccccc3[nH]2)cc1
inactive: T-47D breast 80.3% | BT-549 breast 32.3% | MDA-MB-435 melanoma 50.3% | SW-620 colon 43.5% | MCF7 breast 21.3% | HCT-116 colon 13.8% | HCC-2998 colon 85.9% | KM12 colon 53.2%

COc1ccc(C(=O)/C=C/C23c4ccccc4C(c4ccccc42)C2C(=O)NC(=O)C23)cc1 (stereo unspecified)
inactive: T-47D breast 86.2% | BT-549 breast 97.1% | MDA-MB-435 melanoma 101% | SW-620 colon 110% | MCF7 breast 89% | HCT-116 colon 83.2% | HCC-2998 colon 100% | KM12 colon 97.3%
